These results are taken from PubChem BioAssay (NCI).

About 83,000 compounds went through this panel and 20% of them were active in at least one assay; those are over-represented in the sample as a whole.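 Each cell line was grown in a 96-well plate and treated with one concentration of compound for 48 hours. Values below 10 were considered active.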 A number with no mark means an inactive call. Calls of active or inactive are those of the source.

Common to all, as to assay: NCI-60 one-dose screen, 48 h (100 = growth as untreated, 0 = no growth, -100 = all killed)
The subject of experiment [1] is RPMI-8226 leukemia. The note with it: 10 µM unless noted.
For experiment [2], the system named is OVCAR-8 ovarian. The note with it: 10 µM unless noted.
The subject of experiment [3] is OVCAR-5 ovarian. The settings on record: 10 µM unless noted.
Experiment [4] has as its system OVCAR-4 ovarian. The settings on record: 10 µM unless noted.
For experiment [5], the system named is SK-OV-3 ovarian. The settings on record: 10 µM unless noted.
The test system of experiment [6] is IGROV1 ovarian. The note with it: 10 µM unless noted.
Experiment [7] has as its system OVCAR-3 ovarian. The settings on record: 10 µM unless noted.
The test system of experiment [8] is HS 578T breast. The settings on record: 10 µM unless noted.
Experiment [9] deals with NCI/ADR-RES ovarian. The settings on record: 10 µM unless noted.
Experiment [10] has as its system T-47D breast. The note with it: 10 µM unless noted.
In experiment [11] the test system is BT-549 breast. The settings on record: 10 µM unless noted.
The test system of experiment [12] is MDA-MB-435 melanoma. The note with it: 10 µM unless noted.
For experiment [13], the system named is SW-620 colon. The note with it: 10 µM unless noted.
Experiment [14] relates to MCF7 breast. The note with it: 10 µM.
For experiment [15], the system named is HCT-116 colon. The settings on record: 10 µM unless noted.
The subject of experiment [16] is HCC-2998 colon. The note with it: 10 µM unless noted.
For experiment [17], the system named is KM12 colon. The note with it: 10 µM unless noted.

`COc1ccc(-c2cn[nH]c2-c2ccc(OC)c(O)c2)cc1`: the growth was 77.5% in experiment [1]; 88.4% in [2]; 99.1% in experiment [3]; 90.2% in [4]; 86.8% in experiment [5]; 77.2% in [6]. Further, the growth in experiment [7] is 81.1%; in experiment [8] it was 75.9%; in [9], 49.2%; in experiment [10], 73.6%; in [11], 74.1%; in [12], 3.35% (active). In addition, the growth was 38% in [13]; 35.4% in experiment [14]; 61.4% in [15]; 85.8% in experiment [16]; 44.8% in experiment [17].

As to `O=C(Nc1ccc(Cl)cc1)c1cc2ccccc2cc1OP(=O)(O)O`, the growth is -10.1% (active) in experiment [1]; 27.9% in experiment [2]; 69.1% in experiment [3]; 25% in [4]; 19% in experiment [5]; -1.26% (active) in experiment [6]. Further, the growth in experiment [7] is 10.7%; in experiment [8], 32.9%; in experiment [9] it was 16.6%; in [10] it was 25.4%; in experiment [11], 11.7%; in experiment [12], 15.8%. The growth was 42.3% in experiment [13]; 54% in experiment [14]; 10.8% in experiment [15]; 47.9% in experiment [16]; 56.2% in experiment [17].

Consider `Nc1ccccc1-c1ccc(-c2ccc(Cl)cc2)c2c1[nH]c1ccccc12`, for which the growth in experiment [1] is 42.1%; in experiment [2] it was 77%; in experiment [3], 91.2%; in experiment [4], 92.5%; in [5], 106%; in [6], 62.3%. Further, the growth in experiment [7] is 79%; in experiment [8], 82.4%; in experiment [9] it was 77.2%; in experiment [10], 60.4%; in experiment [11], 85.4%; in [12], 91.2%. The growth was 78.2% in experiment [13]; 68.7% in experiment [14]; 52.8% in experiment [15]; 86.1% in [16]; 66.6% in experiment [17].

For the compound `CC(=Nc1ccccc1)C1=C(O)C(Cc2ccc(F)cc2)NC1=O` (stereo not drawn), the growth in [1] is 5.55% (active); in experiment [2], 33.3%; in experiment [3], 44.9%; in [4] it was 45.5%; in [5], 11.7%; in experiment [6], 36.7%. Further, the growth in experiment [7] was -36.9% (active); in experiment [8] it was 32.1%; in experiment [9], 10.6%; in experiment [10] it was 27.7%; in experiment [11], 36.8%; in [12], -53.7% (active). Also, the growth in [13] was 27.4%; in experiment [14], 16.3%; in experiment [15], 27.5%; in [16], 60.4%; in experiment [17] it was 24.5%.

As to `COC(=O)C1=Nc2ccc(F)cc2/C1=C/c1sc(=S)[nH]c1O`, the growth in [1] was -9.01% (active); in experiment [2], 13.3%; in experiment [3] it was 43.6%; in [4], 58.2%; in experiment [5], 28.5%; in experiment [6], 14.4%. Also, the growth in experiment [7] was -1.67% (active); in [8], 23.1%; in experiment [9], 7.28% (active); in experiment [10], 61.2%; in experiment [11], -3.33% (active); in [12], -20.9% (active). In addition, the growth in experiment [13] was 22.6%; in experiment [14], 12.5%; in experiment [15], 6.89% (active); in [16], 25%; in experiment [17] it was 10.3%.

Consider `O=NN(C(=O)NC1CCC(C(=O)O)CC1)C1CCC(C(=O)O)CC1` (stereo not drawn), for which the growth in experiment [1] was 81.8%; in experiment [2] it was 99.7%; in experiment [3], 97.4%; in experiment [4] it was 95.8%; in experiment [5] it was 114%; in [6], 107%. Also, the growth is 113% in experiment [7]; 107% in experiment [8]; 108% in experiment [9]; 103% in experiment [10]; 125% in experiment [11]; 106% in experiment [12]. In addition, the growth was 105% in [13]; 93% in experiment [14]; 104% in experiment [15]; 104% in [16]; 108% in experiment [17].

Consider `CCN1C(=O)N(CC)C2Nn3c(s/c(=C\c4ccccc4F)c3=O)=NC21` (stereo not drawn), for which the growth in [1] is 54.1%; in experiment [2], 44%; in experiment [3], 76.5%; in experiment [4], 84.9%; in [5], 44.8%; in [6], 61.1%. The growth in experiment [7] is 28.5%; in experiment [8], 56.9%; in [9] it was 7.68% (active); in experiment [10] it was 72.8%; in experiment [11] it was 44.3%; in experiment [12] it was -19.9% (active). Further, the growth in [13] is 38.4%; in experiment [14] it was 33.1%; in [15], 17.5%; in experiment [16], 36.1%; in experiment [17], 28.5%.

With `CCCCNc1nc(NC(C)(C)C)nc(NC(C)(C)C)n1`, the growth in [1] is 17.7%; in experiment [2], 59.5%; in experiment [3], 62%; in [4] it was 55.2%; in experiment [5] it was 81.9%; in experiment [6], 51.3%. Further, the growth is 54.2% in experiment [7]; 67.7% in experiment [8]; 53.3% in experiment [9]; 45.3% in experiment [10]; 79.9% in experiment [11]; 72% in experiment [12]. Moreover, the growth in [13] was 52.3%; in experiment [14] it was 56%; in experiment [15], 30.8%; in experiment [16], 74.3%; in experiment [17], 63.8%.

For `O=C(Nc1nc2c(s1)CCc1c-2c(Br)n(Cc2ccccc2)c1Br)c1ccccc1`, the growth in experiment [1] is 63.2%; in [2], 45.4%; in experiment [3], 79.9%; in experiment [4], -3.77% (active); in experiment [5], 57.2%; in experiment [6] it was 18.8%. Moreover, the growth was 62.3% in experiment [7]; 47.9% in [8]; 61.8% in [9]; 46.4% in experiment [10]; 52.8% in [11]; 56.1% in experiment [12]. The growth in [13] was 69.2%; in [14] it was 51.5%; in [15] it was 69.9%; in experiment [16] it was 99.1%; in experiment [17], 65.5%.
